E coli growth-1: reduces bacterial viability in AddAB counter-screen; E. coli V3065 growth, OD600 absorbance, 18 h; inhibition, % at 11.9 µM; 330,000 tested, 0.27% active;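 active = inhibition above the campaign's mean inhibition across all tested compounds plus 3 SD, cut at about 9.9% in these data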;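 note: uninfected addAB+ strain grown without phage in ampicillin broth; 0% = DMSO wells and 100% = ciprofloxacin 0.95 µg/ml wells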
E coli growth-2: inhibitors of Escherichia coli growth. 330,000 tested, 0.21% active. OD600 absorbance (concentration not given with the values). OD600, 23 h; stronger effect = lower value. AID 1053175;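 active = OD600 absorbance below the run mean of sample wells minus 3.6 SD, in any replicate, cut at about 0.56 in these data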
Tat transport: E. coli Tat transport inhibition | E. coli MC4100 TorA-mCherry Tat export, fluorescence | inhibition, % at 10 µM | 340,000 tested, 0.036% active | AID 488895;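 active = mean replicate inhibition at least 50% and at least half of replicates individually reaching 50%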;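 note: exported cargo escapes ClpAP degradation while cytoplasmic cargo is degraded and loses fluorescence; 0% = median of neutral control wells and 100% = median of NaSCN control wells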
phage Ecoli inh: E. coli growth loss with phage present | growth absorbance | inhibition, % at 11.9 µM | 360,000 tested, 0.26% active; in the data active = inhibition above about 11%
AddAB inh: less growth of phage-infected E. coli with AddAB. inhibition, % at 11.9 µM. E. coli expressing H. pylori AddAB, absorbance growth. AID 435030. 330,000 tested, 0.29% active; in the data active = inhibition above about 12%;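 note: 0% = vehicle wells of infected cells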
RecBCD conf: confirmation: growth loss of phage-infected RecBCD+ E. coli (RecBCD inhibitor screen) | E. coli V66 + T4 2- phage, growth OD | inhibition, % at 11.9 µM | 890 tested, 45% active | shares compounds with phage Ecoli inh;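 active = mean inhibition over triplicates exceeding the hit threshold derived in the original primary screen, cut at about 11% in these data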
Ecoli viability: inhibits E. coli viability, flagging RecBCD hits as nonselective. inhibition, % at 11.9 µM. shares compounds with phage Ecoli inh. 890 tested, 29% active. absorbance (OD) growth. AID 651983; in the data active = inhibition above about 20%;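 note: E. coli strain V66 grown with compound alone and no phage infection; 0% = bacteria with DMSO vehicle only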
AddAB counter: growth loss of phage-infected AddAB E. coli, RecBCD counter-screen; shares compounds with phage Ecoli inh; E. coli expressing H. pylori AddAB + T4 phage, OD growth; gene 2 mutant T4, recBCD-deleted host; inhibition, % at 11.9 µM; 890 tested, 45% active; AID 651984;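 active = mean inhibition above the solvent-only control wells' mean plus 3 SD, cut at about 22% in these data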;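 note: higher means less bacterial growth from phage killing when AddAB is blocked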
* hit, by the source's call; nt = no result shown; ! = repeats disagree. Only some compounds are listed: those with a hit (about 0.5% of all), similar ones and a draw of the others.

SMILES	E coli growth-1	E coli growth-2	Tat transport	phage Ecoli inh	AddAB inh	RecBCD conf	Ecoli viability	AddAB counter
CCN(CC)S(=O)(=O)c1cc(OC)ccc1N=Nc1ccc(O)c2ncccc12	nt	nt	2	12*	nt	1	2	2
NCCc1cnc[nH]1	1	0.65	-5	13*!	1	-6	-8	2
CC1(C)CC(=O)C(C=Nc2ccc(O)cc2)=C(O)C1	0	0.67	3	1	0	nt	nt	nt
CCNC(=S)NNC(=S)NCc1ccccc1	2	0.72	-5	11*	10	4	3	9
Cc1ccc(S(=O)(=O)Nc2cc(Cl)c(O)c3ncccc23)cc1	11*	nt	-1	12*	11	5	9	9
CCN(CC)c1ccc(C(=C2C=CC(=[N+](CC)CC)C=C2)c2ccccc2)cc1	nt	nt	64*	79*	nt	73*	80*	83*
O=C(/C=C/c1ccc([N+](=O)[O-])cc1)c1ccccc(=O)c1O	nt	nt	11	16*	nt	10	12	-1
Cc1ccc(C)c(NS(=O)(=O)c2c(C)nc3sccn3c2=O)c1	0	0.7	-10	99*	-2	-2	-2	-2
O=C(NCc1nc2ccccc2[nH]1)C1=CC(C2CCCCC2)CC(OCCCCO)O1 (stereo not given)	nt	0.71	nt	nt	nt	nt	nt	nt
O=S(=O)(Nc1ncccn1)c1ccc(NC(=S)Nc2ccccc2Cl)cc1	3	nt	-10	11*	7	0	-2	6
CCc1ccc(NC(=S)Nc2ccc(S(=O)(=O)Nc3ncccn3)cc2)cc1	1	0.68	19	12*	3	1	-1	6
N#Cc1c2ccc([N+](=O)[O-])cc2[n+]([O-])n1-c1ccccc1	38*	nt	0	17*	37*	16*	18	51*
Nc1c(Cl)ncnc1N/N=C/c1ccccn1	-2	nt	nt	30*	2	38*	49*	37*
O=C(CSc1ccc(-c2ccccn2)nn1)c1ccc([N+](=O)[O-])cc1	5	0.66	-4	12*	7	-1	0	5
Nc1nc(N)c2c(ccc3c2ccn3Cc2cccc([N+](=O)[O-])c2)n1	nt	nt	nt	100*	nt	103*	103*	103*
CCC(CC)C1C(C#N)=C(N)Oc2cc(C)oc(=O)c21 (stereo not given)	3	0.66	-2	0	4	nt	nt	nt
Cc1[nH]c2ccccc2c1C=NNc1ccc([N+](=O)[O-])cc1S(=O)(=O)Nc1ccc(Cl)cc1	nt	0.65	nt	nt	nt	nt	nt	nt
CC1CN(C(C)CO)C(=O)Cc2cc(NC(=O)CCC(F)(F)F)ccc2OC1CN(C)Cc1ccc(-c2ccccc2)cc1 (stereo not given)	nt	0.69	nt	nt	nt	nt	nt	nt
CN(C)CCn1nnnc1SCC1=C(C(=O)O)N2C(=O)[C@@H](NC(=O)Cc3csc(N)n3)[C@H]2SC1	0	nt	-3	99*	1	103*	105*	51*
O=c1[nH]c(=O)n(C2OC(CO)C(O)C2O)cc1F (stereo not given)	nt	nt	41	nt	nt	nt	nt	nt
COC(=O)C1C(=O)CC(C)(O)C(C(=O)OC)C1C=Cc1ccccc1 (stereo not given)	nt	0.76	nt	nt	nt	nt	nt	nt
Cc1ccc(S(=O)(=O)N2C(c3ccc4c(c3)OCO4)CC=C(C(=O)O)C2c2ccccc2)cc1 (stereo not given)	nt	0.7	nt	nt	nt	nt	nt	nt
Cc1noc(NS(=O)(=O)c2ccc(NC(=O)C(C)(C)C)cc2)c1C	1	0.68	-5	5	1	nt	nt	nt
CC1NC(=O)NC1CCCCCC(=O)O (stereo not given)	nt	0.68	nt	nt	nt	nt	nt	nt
Cc1cc(NS(=O)(=O)c2ccc(NC(=S)Nc3ccc(Cl)cc3C)cc2)no1	5	0.7	-14	12*	6	3	2	12
CC(NC(=O)Nc1cccc([N+](=O)[O-])c1)(C(F)(F)F)C(F)(F)F	0	0.63	-11	14*	4	7	7	6
CCc1n[nH]c(=S)n1N=Cc1ccccn1	nt	0.6	nt	nt	nt	nt	nt	nt
CC(C)(C)c1cc2nc3c(c(=O)n2[nH]1)CN(Cc1ccccc1)C3=O	2	0.65	nt	12*	1	-1	0	-1
CCn1cc(C(=O)O)c(=O)c2cc(S(=O)(=O)N3CCCCCC3)ccc21	1	0.6	1	-2	0	nt	nt	nt

Screens as filed in PubChem BioAssay.
